Measured values as given in PubChem BioAssay (NCI).
Compounds without any hit were thinned out: in the full panel of roughly 83,000, 20% have a hit.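 A percent growth of 40 corresponds to 60% growth inhibition; 0 means no net growth; -100 means all cells died. Active threshold: below 10.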 The source made the active and inactive calls.

Assays:
Test in all cases: NCI-60 one-dose screen, 48 h (100 = growth as untreated, 0 = no growth, -100 = all killed)
Conditions in all cases: 10 µM unless noted
NCI-H23 lung = tested on: NCI-H23 lung
NCI-H226 lung = tested on: NCI-H226 lung
NCI-H322M lung = tested on: NCI-H322M lung
HOP-62 NSCLC = tested on: HOP-62 NSCLC
NCI-H460 lung = tested on: NCI-H460 lung
HOP-92 NSCLC = tested on: HOP-92 NSCLC
NCI-H522 lung = tested on: NCI-H522 lung
A549/ATCC NSCLC = tested on: A549/ATCC NSCLC
786-0 renal = tested on: 786-0 renal
COLO 205 colon = tested on: COLO 205 colon

Measured: growth

COC(=O)/C=C1\SC(=Nc2cccc(OC)c2)N(CCc2c[nH]c3ccccc23)C1=O
inactive: NCI-H23 lung 67.9% | NCI-H226 lung 98.2% | NCI-H322M lung 76.8% | HOP-62 NSCLC 53% | NCI-H460 lung 80.7% | HOP-92 NSCLC 46.6% | NCI-H522 lung 28.4% | A549/ATCC NSCLC 61.4% | 786-0 renal 76.7% | COLO 205 colon 75.8%

CCCCc1n(Cc2ccc3ccccc3n2)cc[n+]1Cc1ccc2ccccc2c1
inactive: NCI-H226 lung 14.2% | NCI-H322M lung 30.6% | HOP-62 NSCLC 17.4% | A549/ATCC NSCLC 27% | 786-0 renal 20.4%
active: NCI-H23 lung -1.01% | NCI-H460 lung 7.73% | HOP-92 NSCLC -33.9% | NCI-H522 lung -8.22% | COLO 205 colon -74.2%

Cc1cccc2nc3c(n12)C(=O)C(=O)c1ccccc1-3
inactive: NCI-H23 lung 39.6% | NCI-H226 lung 80% | NCI-H322M lung 90% | HOP-62 NSCLC 26% | NCI-H460 lung 37.3% | HOP-92 NSCLC 92.6% | NCI-H522 lung 43.8% | A549/ATCC NSCLC 61.2% | 786-0 renal 106% | COLO 205 colon 98.3%

Nc1cc(N)nc(SCC(=O)O)n1
inactive: NCI-H23 lung 102% | NCI-H226 lung 103% | NCI-H322M lung 102% | HOP-62 NSCLC 104% | NCI-H460 lung 106% | HOP-92 NSCLC 97.3% | NCI-H522 lung 79.7% | A549/ATCC NSCLC 88% | 786-0 renal 99.1% | COLO 205 colon 114%

COc1ccc(-n2nc(C(=O)NCC(=O)O)nc2-c2ccccc2)cc1
inactive: NCI-H23 lung 107% | NCI-H226 lung 105% | NCI-H322M lung 98.1% | HOP-62 NSCLC 108% | NCI-H460 lung 116% | HOP-92 NSCLC 97.1% | NCI-H522 lung 82.5% | A549/ATCC NSCLC 97.8% | 786-0 renal 102% | COLO 205 colon 124%

N#CCNc1ccc(C(=O)O)cc1
inactive: NCI-H23 lung 101% | NCI-H226 lung 95.3% | NCI-H322M lung 114% | HOP-62 NSCLC 98.3% | NCI-H460 lung 103% | HOP-92 NSCLC 94% | NCI-H522 lung 90.4% | A549/ATCC NSCLC 87% | 786-0 renal 104% | COLO 205 colon 110%

Nc1c(C(=O)Nc2ccccn2)sc2nc3c(cc12)CCCCCC3
active: NCI-H460 lung 6.37% | NCI-H522 lung 6.47% | COLO 205 colon 8.74%
inactive: NCI-H23 lung 41% | NCI-H226 lung 42.1% | NCI-H322M lung 33% | HOP-62 NSCLC 17.8% | HOP-92 NSCLC 30.8% | A549/ATCC NSCLC 14.1% | 786-0 renal 10.7%

CC(C)(C)CC(C)(C)Cc1ccc(OCCOCC[N+](C)(C)Cc2ccccc2)cc1
inactive: NCI-H23 lung 20.7% | NCI-H226 lung 38.1% | NCI-H322M lung 70.6% | HOP-62 NSCLC 66.1% | NCI-H460 lung 13.7% | A549/ATCC NSCLC 71.8% | 786-0 renal 44.5%
active: HOP-92 NSCLC -7.72% | NCI-H522 lung 9.27% | COLO 205 colon -72.3%

C=C1C(=O)O[C@H]2[C@H]1CC/C(COC(=O)NCc1nc3ccccc3[nH]1)=C\CC[C@@]1(C)O[C@@H]21
active: NCI-H522 lung -43.9%
inactive: NCI-H23 lung 87.2% | NCI-H226 lung 88.4% | NCI-H322M lung 112% | HOP-62 NSCLC 95% | NCI-H460 lung 102% | HOP-92 NSCLC 136% | A549/ATCC NSCLC 94.6% | 786-0 renal 101% | COLO 205 colon 18.8%

C=C1C(=O)O[C@H]2[C@H]1CC/C(COC(=O)c1cn(C)c3ccccc13)=C\CC[C@@]1(C)O[C@@H]21
inactive: NCI-H23 lung 22.5% | NCI-H322M lung 85.2% | HOP-62 NSCLC 32.4% | NCI-H460 lung 39.7% | A549/ATCC NSCLC 51.4%
active: NCI-H226 lung -36.5% | HOP-92 NSCLC -57.9% | NCI-H522 lung -85.1% | 786-0 renal -63% | COLO 205 colon -80.4%

CC(C)(C)c1ccc2oc(=O)n(SC(Cl)(Cl)Cl)c2c1
inactive: NCI-H23 lung 95.1% | NCI-H226 lung 104% | NCI-H322M lung 106% | HOP-62 NSCLC 94.1% | NCI-H460 lung 96.6% | HOP-92 NSCLC 106% | NCI-H522 lung 79% | A549/ATCC NSCLC 97% | 786-0 renal 91.1% | COLO 205 colon 106%

C=C(C)[C@@H]1CC[C@]2(C(=O)O)CC[C@]3(C)[C@H](CC[C@@H]4[C@@]5(C)C[C@@H](CC#Cc6ccccc6C)C(=O)C(C)(C)[C@@H]5CC[C@]43C)[C@@H]12
active: NCI-H522 lung -4.68% | COLO 205 colon -7.56%
inactive: NCI-H23 lung 18.2% | NCI-H226 lung 23.7% | NCI-H322M lung 36.4% | HOP-62 NSCLC 32.5% | NCI-H460 lung 16% | HOP-92 NSCLC 38.1% | A549/ATCC NSCLC 26.7% | 786-0 renal 34.4%

C[C@H]1[C@H](C)CC[C@]2(C(=O)OCCCC[P+](c3ccccc3)(c3ccccc3)c3ccccc3)CC[C@]3(C)C(=CC[C@@H]4[C@@]5(C)CC[C@H](OC(=O)C(Cl)Cl)C(C)(C)[C@@H]5CC[C@]43C)[C@H]12
active: NCI-H23 lung -48.3% | NCI-H226 lung -78.8% | NCI-H322M lung -10.6% | HOP-62 NSCLC -65% | NCI-H460 lung -83.8% | HOP-92 NSCLC -70.1% | NCI-H522 lung -55% | A549/ATCC NSCLC -41.9% | 786-0 renal -83.5% | COLO 205 colon -84.9%
